# Assay results as given in PubChem BioAssay (NCI).
# About 79,000 compounds went through this panel and 15% of them were active in at least one assay; those are over-represented in the sample as a whole. A number with no mark means an inactive call. Active and inactive are the calls of the source. Rule as the data show it: active = growth inhibition above about 70%; inactive = the rest.
# Assays:
# [1] = NCI Yeast Anticancer Drug Screen. Data for the rad52 strain (AID 147);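 also: 0% = growth of vehicle-treated control cultures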; conditions: S. cerevisiae rad52 mutant growth inhibition, active compounds read high
# Outline: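 Measured: yeast growth inhibition. System: strain with a defined DNA damage repair alteration. Reference: vehicle-treated control cultures.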
# [2] = NCI Yeast Anticancer Drug Screen. Data for the wt1 strain (AID 149);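 also: 0% = growth of vehicle-treated wt1 cultures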; conditions: S. cerevisiae wt1 strain (SPY 50644) growth inhibition, active compounds read high
# Outline: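 Each compound is tested on wt1 yeast and the loss of growth versus vehicle gives the inhibition value.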
# [3] = NCI Yeast Anticancer Drug Screen. Data for the mgt1 strain (AID 153); conditions: S. cerevisiae mgt1 mutant growth inhibition, active compounds read high
# Outline: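 After exposure of the mgt1 yeast mutant to compound, growth was measured and reported as inhibition compared with vehicle controls.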
# [4] = NCI Yeast Anticancer Drug Screen. Data for the rad50 strain (AID 155);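 also: 0% = growth of vehicle-only cultures of the same strain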; conditions: S. cerevisiae rad50 strain growth inhibition, active compounds read high
# Outline: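 Vehicle-treated cultures provide the reference for the growth inhibition reported for compound-exposed, repair-deficient yeast.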
# [5] = NCI Yeast Anticancer Drug Screen. Data for the mec2-1 strain (AID 157); conditions: S. cerevisiae mec2-1 strain, active compounds read high
# Outline: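 Test agents were screened against the mec2-1 yeast strain, with defined DNA repair or cell cycle alteration. Growth was scored as inhibition against vehicle-only controls.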
# [6] = NCI Yeast Anticancer Drug Screen. Data for the rad14 strain (AID 159);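 also: 0% = growth of vehicle-treated control cultures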; conditions: S. cerevisiae rad14 strain growth inhibition, active compounds read high
# Outline: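 Inhibition of growth is reported for a repair-deficient yeast mutant following compound treatment, calculated relative to cultures that received vehicle.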
# [7] = NCI Yeast Anticancer Drug Screen. Data for the sgs1 mgt1 strain (AID 161);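 also: 0% = growth of cultures given vehicle only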; conditions: S. cerevisiae sgs1 mgt1 strain, active compounds read high
# Outline: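 Inhibition of yeast growth, normalised to vehicle-treated controls, is reported for a strain bearing genetic alterations in DNA damage repair.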
# [8] = NCI Yeast Anticancer Drug Screen. Data for the CLN2oe strain (AID 163);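 also: 0% = growth of vehicle-only control cultures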; conditions: S. cerevisiae CLN2oe strain, active compounds read high
# Outline: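 Here, growth inhibition in a cell-cycle-altered yeast strain after compound exposure was quantified against vehicle control growth.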
# [9] = NCI Yeast Anticancer Drug Screen. Data for the cln2 rad14 strain (AID 165);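 also: 0% = growth equal to vehicle treated cultures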; conditions: S. cerevisiae cln2 rad14 strain, active compounds read high
# Outline: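 Growth of compound-exposed yeast (cln2 rad14 genotype) measured and expressed as inhibition relative to vehicle.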
# [10] = NCI Yeast Anticancer Drug Screen. Data for the bub3 strain (AID 167); conditions: S. cerevisiae bub3 mutant strain, active compounds read high
# Outline: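 Mutant yeast screening strain plus compound; vehicle-treated cultures serve as the 0% inhibition reference.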
# [11] = NCI Yeast Anticancer Drug Screen. Data for the wt2 strain (AID 169); conditions: S. cerevisiae wt2 strain growth inhibition, active compounds read high
# Outline: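 Genetically defined yeast strains from a DNA-repair/cell-cycle panel were used. Compound-exposed yeast growth was measured, and the inhibition was calculated relative to vehicle treatment.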
# [12] = NCI Yeast Anticancer Drug Screen. Data for the mlh1 strain (AID 171);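 also: 0% = growth of vehicle-treated control cultures of the same strain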; conditions: S. cerevisiae mlh1 strain growth inhibition, active compounds read high
# Outline: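 Here the genetically defined yeast mutant is grown with each compound, and the extent to which its growth falls below that of vehicle-exposed cells is reported.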
# [13] = NCI Yeast Anticancer Drug Screen. Data for the sgs1 strain (AID 173);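 also: 0% = growth of vehicle-only control cultures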; conditions: S. cerevisiae sgs1 mutant, active compounds read high
# Outline: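 Relative growth inhibition, referenced to vehicle, was determined in a yeast strain with a defined alteration affecting DNA damage repair or cell cycle control after compound exposure.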
# [14] = NCI Yeast Anticancer Drug Screen. Data for the mlh1 rad18 strain (AID 175); conditions: S. cerevisiae mlh1 rad18 strain growth inhibition, active compounds read high
# Outline: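 In this whole-cell yeast screen, a strain with altered DNA damage repair is challenged with compound, and its growth is measured against matched vehicle-treated controls.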
# [15] = NCI Yeast Anticancer Drug Screen. Data for the rad18 strain (AID 177); conditions: S. cerevisiae rad18 mutant growth inhibition, active compounds read high
# Outline: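 Screen uses a yeast strain with a defined lesion in DNA damage repair; compound effect is read as loss of growth compared to untreated vehicle cultures.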
# [16] = at 5.0 µM (retest, dose inferred, filed as 0.5)
# [17] = at 50.0 µM (retest, dose inferred, filed as 5.0)
compound,measurement,setting,value
CCCCCCCCCCCCCCCCCCNC,growth inhibition,[1]; at 1.2 µM,15%
same,growth inhibition,[1]; at 3.7 µM,-4%
same,growth inhibition,[1]; at 11.0 µM,0%
same,growth inhibition,[1]; at 33.0 µM,14%
same,growth inhibition,[1]; at 100.0 µM,95% (active)
same,growth inhibition,[2]; at 1.2 µM,5%
same,growth inhibition,[2]; at 3.7 µM,17%
same,growth inhibition,[2]; at 11.0 µM,12%
same,growth inhibition,[2]; at 33.0 µM,15%
same,growth inhibition,[2]; at 100.0 µM,86% (active)
same,growth inhibition,[3]; at 1.2 µM,17%
same,growth inhibition,[3]; at 3.7 µM,25%
same,growth inhibition,[3]; at 11.0 µM,21%
same,growth inhibition,[3]; at 33.0 µM,26%
same,growth inhibition,[3]; at 100.0 µM,96% (active)
same,growth inhibition,[4]; at 1.2 µM,-10%
same,growth inhibition,[4]; at 3.7 µM,1%
same,growth inhibition,[4]; [16],34%
same,growth inhibition,[4]; at 11.0 µM,-2%
same,growth inhibition,[4]; at 33.0 µM,17%
same,growth inhibition,[4]; [17],90% (active)
same,growth inhibition,[4]; at 50.0 µM,68.5%
same,growth inhibition,[4]; at 100.0 µM,87% (active)
same,growth inhibition,[5]; at 1.2 µM,14%
same,growth inhibition,[5]; at 3.7 µM,3%
same,growth inhibition,[5]; [16],50%
same,growth inhibition,[5]; at 11.0 µM,-3%
same,growth inhibition,[5]; at 33.0 µM,18%
same,growth inhibition,[5]; [17],95% (active)
same,growth inhibition,[5]; at 50.0 µM,69%
same,growth inhibition,[5]; at 100.0 µM,96% (active)
same,growth inhibition,[6]; at 1.2 µM,-22%
same,growth inhibition,[6]; at 3.7 µM,-16%
same,growth inhibition,[6]; at 11.0 µM,-16%
same,growth inhibition,[6]; at 33.0 µM,-9%
same,growth inhibition,[6]; at 100.0 µM,75% (active)
same,growth inhibition,[7]; [16],-6%
same,growth inhibition,[7]; [17],97% (active)
same,growth inhibition,[7]; at 50.0 µM,81.2% (active)
same,growth inhibition,[8]; at 1.2 µM,13%
same,growth inhibition,[8]; at 3.7 µM,19%
same,growth inhibition,[8]; at 11.0 µM,2%
same,growth inhibition,[8]; at 33.0 µM,-4%
same,growth inhibition,[8]; at 100.0 µM,77% (active)
same,growth inhibition,[9]; [16],32%
same,growth inhibition,[9]; [17],92% (active)
same,growth inhibition,[9]; at 50.0 µM,8.1%
same,growth inhibition,[10]; at 1.2 µM,12%
same,growth inhibition,[10]; at 3.7 µM,15%
same,growth inhibition,[10]; [16],50%
same,growth inhibition,[10]; at 11.0 µM,32%
same,growth inhibition,[10]; at 33.0 µM,20%
same,growth inhibition,[10]; [17],96% (active)
same,growth inhibition,[10]; at 50.0 µM,87.1% (active)
same,growth inhibition,[10]; at 100.0 µM,94% (active)
same,growth inhibition,[11]; at 1.2 µM,-35%
same,growth inhibition,[11]; at 3.7 µM,-17%
same,growth inhibition,[11]; at 11.0 µM,-40%
same,growth inhibition,[11]; at 33.0 µM,-24%
same,growth inhibition,[11]; at 100.0 µM,82% (active)
same,growth inhibition,[12]; at 1.2 µM,-26%
same,growth inhibition,[12]; at 3.7 µM,-10%
same,growth inhibition,[12]; at 11.0 µM,-8%
same,growth inhibition,[12]; at 33.0 µM,-40%
same,growth inhibition,[12]; at 100.0 µM,70% (active)
same,growth inhibition,[13]; at 1.2 µM,-9%
same,growth inhibition,[13]; at 3.7 µM,-27%
same,growth inhibition,[13]; at 11.0 µM,-27%
same,growth inhibition,[13]; at 33.0 µM,-16%
same,growth inhibition,[13]; at 100.0 µM,87% (active)
same,growth inhibition,[14]; [16],41%
same,growth inhibition,[14]; [17],94% (active)
same,growth inhibition,[14]; at 50.0 µM,61.3%
same,growth inhibition,[15]; at 1.2 µM,17%
same,growth inhibition,[15]; at 3.7 µM,7%
same,growth inhibition,[15]; at 11.0 µM,7%
same,growth inhibition,[15]; at 33.0 µM,18%
same,growth inhibition,[15]; at 100.0 µM,88% (active)
